A value given as a limit tells only on which side of the number the result lay.
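Further: kd values determined as follow-up on hits from a single-replicate KINOMEscan panel screen.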

The test system of one test is DAPK1.
A word on the Kd: it is the equilibrium constant for the complex coming apart. As for `COc1ccc(-c2nc3n(c2-c2ccncc2)CCC3)cc1` [SKF-104493], the Kd was more than 10 µM. The same measure, in the same setting: under `CC(=O)Nc1n[nH]c2ncc(-c3ccccc3)cc12` [SB-548492] stands more than 10 µM. On the same count and under the same terms, under `Cl.Cl.c1ccc(-c2cc3ccncc3cc2OC2CCNCC2)cc1` [GSK1122999] stands 0.3 µM.

The next test relates to DAPK3.
The molecule `O=C(c1ccc(-c2cc(-c3c[nH]nc3-c3ccccn3)ccn2)cc1)N1CCCC1` [GW792479] came in with a dissociation constant (Kd) of more than 10 µM. Same read-out and setting: under `Cn1cc(-c2ccc3c(c2)CCN3C(=O)Cc2cccc(C(F)(F)F)c2)c2c(N)ncnc21` [GSK2606414] stands more than 10 µM. `Cl.Cl.c1ccc(-c2cc3ccncc3cc2OC2CCNCC2)cc1` [GSK1122999] displayed an equilibrium dissociation constant (Kd) of 0.17 µM. This counts as sub-micromolar.

In turn, `FC(F)(F)c1ccc(-c2cc(-c3c[nH]nc3-c3ccccn3)ccn2)cc1` [GW599550] yielded a Kd of more than 10 µM.

Values taken from PMC5540273 (PLoS ONE, 2017).
